Assay outcomes deposited in PubChem BioAssay by National Center for Advancing Translational Sciences (NCATS).
The list is not random: actives were taken first. Their share in the collection is about 4.6%.
HCV inhibitor: HCV inhibition. 340,000 tested, 3.4% active. Huh7.5.1 HCVcc-Cre infection, luciferase reporter, 44 h. Potency, µM (highest dose often 41.8 µM), for the others: top-dose activity change, negative = inhibition, hits mostly inhibitors. AID 651820; active means well fitted inhibition curve with a large enough effect; inconclusive means small, poorly fitted or top-dose-only effect, or another doubt; inactive means no such curve, though single readings can be large or run the other way
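Seed cells (1,000/well) for 4 h; treat with compound and infect with HCVcc-Cre, moi about 0.5. Incubate 44 h, then detect luciferase activity.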
Marburg entry inh: Marburg virus entry inhibition; Marburg virus pseudotyped entry inhibition, cell reporter; Potency, µM (highest dose often 37.8 µM), for inactives: at the top dose activity change, negative = inhibition, hits mostly inhibitors; 300,000 tested, 1.8% active; calls by dose curve; tested in HEK293 cells
LASV entry inh: Lassa virus entry inhibition; Lassa virus pseudotype entry inhibition, cell reporter; Potency, µM (series often up to 37.9 µM), for inactives: at the highest dose activity change, negative = inhibition, actives largely listed as inhibitors; 300,000 tested, 1.2% active; AID 540256; calls by dose curve; tested in HEK293 cells; further: nearly all actives have a fitted effect of over 50% in size
Vaccinia mCherry: inhibitors of vaccinia virus infection (mCherry reporter signal) | Vaccinia virus mCherry reporter infection, fluorescence | Potency, µM (highest dose often 36.5 µM), inactives show at the highest dose activity change, negative = inhibition, most hits filed as inhibitors | 310,000 tested, 0.63% active | AID 720579; calls by dose curve; tested in A549 cells; further: nearly all actives have a fitted effect of over 35% in size
VACV Venus inh: inhibitors of vaccinia virus (Venus reporter) | 330,000 tested, 0.46% active | AID 720580 | Potency, µM (highest dose often 36.5 µM), for inactives: top-dose activity change, negative = inhibition, most hits filed as inhibitors | Vaccinia virus Venus reporter expression, fluorescence; calls by dose curve; tested in A549 cells; further: nearly all actives have a fitted effect of over 30% in size
An asterisk follows results filed as active; i = inactive; ? = inconclusive; . = no result shown; [ ] = another dose, or the depositor's remark. On the % scale 0 is the no-effect control and ±100 the full control effect; potency means the concentration at half of the fitted maximal effect.

SMILES	HCV inhibitor	Marburg entry inh	LASV entry inh	Vaccinia mCherry	VACV Venus inh
O=C(O)c1ccc(N/N=C/c2ccc(-c3ccccc3Cl)o2)cc1	6.8%	?	?	?	-12.2%
CCOc1cc(CNC(=O)Cn2ncn3c(cc4cc(F)ccc43)c2=O)cc(OCC)c1OCC	.	14.1%[46.1 µM]	.	5.5%	-4.4%
COc1cc(NC(=O)c2cc3ccccc3cc2O)c(OC)cc1Cl	10µM*	.	.	.	.
CC(C)c1oc(=O)cc2c1[C@@H](O)[C@H]1OC(=O)[C@@]3(C)CC[C@@H](O)[C@@]2(C)C13 (some centres undefined)	?	?	?	?	3.98µM*
COc1ccc(CN2CCNCC2)c(OC)c1OC	?	.	.	-19.5%	-14.8%
COc1ccccc1CNC(=O)CCn1c(=O)c2ccccc2n(CC(=O)Nc2ccc(C)cc2C)c1=O	.	-10.5%[46.1 µM]	-0.8%[46.1 µM]	-10.3%	4.7%
Cc1cc(OCc2cc(C(=O)N3CCN(C)C(=O)[C@@H]3C)no2)cc(C)c1Cl	12.6µM*	.	.	.	.
O=C(Cn1cnc2c(OCc3ccccc3)ncnc21)NCCCN1CCCC1=O	0.562µM*	.	.	-13.4%	4.9%
CN(C)c1ccc(/C=C/c2cccc[n+]2[O-])cc1	11.5%	-19.4%[46.1 µM]	?	i	-7.7%
CCC(C)Nc1ccc(NC(C)CC)cc1 (centres undefined)	22.4µM*	.	.	?	?
CCN1C(=O)NC(c2cccc(C(F)(F)F)c2)C(C(C)=O)=C1C (centres undefined)	.	12.2%[14.2 µM]	?	.	.
O=C(N/N=C/c1ccccc1F)c1ccccc1OCc1ccccc1	10µM*	-5.7%[46.1 µM]	-0.6%[46.1 µM]	i	1.5%
COc1ccc(CNS(=O)(=O)c2ccc(F)c(C(=O)Nc3c(C)cc(C)cc3C)c2)cc1	.	.	25.2%[46.1 µM]	-4.3%	-4.7%
COc1ccc2c(c1)c1c(c(=O)n(CCc3ccccc3)c(=O)n1Cc1cccc(F)c1)n2C	.	.	5.7%[46.1 µM]	-21.1%	-17.0%
CN(C)CCOCCOc1ccc(Cl)cc1C(C)(C)C	?	?	?	-4.3%	-12.6%
Cn1c(/C=C/c2ccc([N+](=O)[O-])o2)nc2ccccc2c1=O	2µM*	?	2.82µM*	4.47µM*	?
CC(C)NC(=O)c1ccc(-c2cccc(C(F)(F)F)c2)o1	-4.5%	?	-13.9%	.	-14.5%
O=C(O)c1ccc(/C=N\Nc2ccc(S(=O)(=O)N3CCOCC3)cc2[N+](=O)[O-])cc1	6.7%	.	.	.	.
CCCc1cc(N2CCN(c3cccc(C)c3C)CC2)n2cnnc2n1	.	-1.4%[46.1 µM]	-25.1%[46.1 µM]	?	?
COc1ccc(CCNC(=O)c2ccc(-c3ccc([N+](=O)[O-])cc3Cl)o2)cc1OC	7.08µM*	?	?	-23.8%	-9.4%
CCOC(=O)c1c(C)n(-c2ccccc2)c2ccc(OC(=O)c3ccccc3Cl)cc12	.	.	10.9%[46.1 µM]	-1.2%	12.5%
O=C(N/N=C\c1cn(-c2ccccc2)nc1-c1ccccc1)c1ccc(Br)o1	3.98µM*	?	?	?	-29.1%
CC(C)c1ccc(NC(=O)CCCc2nc(-c3ccc(Cl)cc3)no2)cc1	.	13.6%[46.1 µM]	-0.2%[46.1 µM]	-12.9%	-18.7%
CCOc1ccc(C(=O)c2cn(CC(=O)Nc3ccc(F)c(F)c3)c3cc4c(cc3c2=O)OCCO4)cc1	.	?	-14.6%[46.1 µM]	-29.2%	-24.3%
COc1ccc(CCNC(=O)c2cc3c(=O)n4ccccc4nc3n(CCN3CCOCC3)c2=N)cc1	?	2.82µM*	?	-2.8%	-8.8%
SMILES	HCV inhibitor	Marburg entry inh	LASV entry inh	Vaccinia mCherry	VACV Venus inh
COc1cc(C)c(CN2CCc3nnc(C(C)NC(=O)c4cc(F)ccc4F)n3CC2)cc1C (centres undefined)	.	.	.	-19.4%	-17.6%
CN1CCN(c2ccccc2NC(=O)c2sc3ccccc3c2Cl)CC1	12.6µM*	?	?	1.9%	4.8%
CC[N+](C)(C(=O)O)/C(=C\c1ccccc1)c1ccnc2ccccc12 (centres undefined)	.	.	.	-19.1%	29.2%
CCOC(=O)C1(Cc2cccc(OC)c2)CCN(C/C=C/c2ccc(OC)cc2)CC1	8.91µM*	?	?	-21.3%	-12.5%
Cc1ccc(NC(=O)Cc2ccc(NC(=O)N3CCCCc4ccccc43)cc2)cc1Cl	.	.	?	-14.6%	-17.4%
CN(C)S(=O)(=O)c1cc(NC(=O)Cn2ccsc2=N)ccc1Cl	5.9%	.	.	i	-6.5%
CCCOc1ccc(C(=O)NCCN2CCOCC2)cc1	0.8%	16.2%	7.5%	i	-18.4%
[N-]=[N+]=Nc1ccc(C(=O)CSC[C@H](NC(=O)CC[C@H](N)C(=O)O)C(=O)NCC(=O)O)cc1	.	5.01µM*	?	.	.
O=C(CCCCCNc1nc(=S)[nH]c2ccccc12)NCCc1c[nH]c2ccccc12	20µM*	?	-4.6%	-15.3%	-18.3%
Cc1cc(C)cc(NS(=O)(=O)c2ccc(NC(=S)NC(=O)c3ccc(Br)o3)cc2)c1	?	15.8µM*	-22.2%	.	?
S=C(NCCc1ccccc1)N/N=C/c1ccccc1Cl	4.9%	?	14.9%	-3.9%	-19.9%
COc1ccc(-n2nc3c(N4CCCC(C(=O)NCCc5ccccc5C)C4)nnc(C)c3c2C)cc1 (centres undefined)	.	.	-17.0%[46.1 µM]	-27.0%	-8.1%
Cc1ccc2nc(N3CCCCCC3)c(CN(CC3CCCO3)C(=O)c3cncs3)cc2c1 (centres undefined)	.	.	.	-17.2%	-8.7%
C#CC(=O)N(c1ccc(OC)cc1OC)C(C(=O)NC1CCCC1)c1cccs1 (centres undefined)	1.26µM*	?	?	10µM*	10µM*
O=C(C[n+]1cccc2cc(Cl)ccc21)c1ccc(Br)cc1	.	.	.	i	126.4%
N#Cc1cn(-c2ccccc2)nc1-c1ccccc1	?	0.8%	-0.1%	?	?
O=C(Nc1ccc(NC(=O)c2cccs2)cc1Cl)c1ccco1	-0.3%	22.8%[46.1 µM]	7.3%	i	-12.9%
CC(=O)c1ccc(OCc2cn(CC(=O)c3ccc(O)cc3)nn2)cc1C	.	.	-2.4%[46.1 µM]	.	.
CCOC(=O)C1(Cc2cccc(OC)c2)CCN(C/C=C/c2ccccc2)CC1	-17.1%	7.94µM*	?	-23.9%	-22.4%
Cc1ccc(OC[C@H](O)[C@H](C)NC(C)C)c2c1CCC2	-28.3%	15.8µM*	.	-15.7%	-26.6%
CCc1ccc(-c2cc(C)no2)cc1S(=O)(=O)N1CCC(C)CC1	-4.8%	.	.	.	.
COc1ccc(CN2CCCC(c3nc(-c4ccncc4)ncc3-c3ccccc3)C2)cc1OC (centres undefined)	.	.	.	-0.3%	14.8%
Cc1ccc(CNC(=O)c2ccc(N3CCC4(CC3)CC(c3ccccc3)=NO4)c(NC(=O)c3ccc(Cl)c([N+](=O)[O-])c3)c2)cc1	11.2µM*	.	.	i	0.6%
